# From the supplement of paper PMC10338343
# ± gives the standard deviation.
# System: MILI (PIWIL2) piRISC loaded with L1MC piRNA (26 nt)
# Experiment: pre-steady-state target cleavage rate (min^-1); guide: L1MC piRNA 5'p-UAACUAAAUACUAUGCAAGCUGUAGG; MIWI and MILI are mouse PIWI proteins and EfPiwi is from a freshwater sponge; tags in brackets are library labels; higher = faster piRNA-guided slicing of the target
# Details: auxiliary factor: 500 nM mouse GTSF1
# How it was run: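 With or without 500 nM GTSF1 partner protein, 1 nM active affinity-purified piRISC carrying one synthetic guide was mixed with 0.1 nM transcribed, DNA-blocked target RNA library in HEPES–potassium acetate buffer at 33 °C for 0–8 or 0–960 min. Uncleaved targets were sequenced and normalised to depth and to weakly complementary targets, three trials were pooled, and k3 was capped at 0.0001 min^-1. The pre-steady-state cleavage rate came from a burst-and-steady-state fit.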
row,Sequence,pre-steady-state target cleavage rate
1,UCCUCCUACAGCUUGCAUAGAAAUUAGUUA,0.0406 ± 0.0085
2,UCCUGGUACAGCUUGCAUAGAAUUUUGUUA,0.0466 ± 0.016
3,UCCUGGAUGUCGUUGCAUAGUAUCUAGUUA,0.11 ± 0.019
4,UCCUGCUACAGCUUGCAUAGAUUUUUCAAA,0.0091 ± 0.0044
5,UCCUGGAACAGCUUGCAUAGUUAAUAGUUA,0.0282 ± 0.01
6,UCCUGCUACAGCUUGGUUAGUAUUUAGAAA,0.018 ± 0.007
7,UCCUCCUACAGCUUGCAAUGUAUUUAGAAA,0.0725 ± 0.016
8,UCCUCCUACAGCAACCAUAGUAUUUAGAAA,0.0741 ± 0.02
9,UCCUCCUACAGCUACCAUAGUAUUUAGAAA,0.0576 ± 0.019
10,UCCUCCUACAGCUUGCAUAGUAAAAUCAAA,0.0893 ± 0.023
11,UCCUGGAUCAGCUUGGUUAGUAUUUACAAA,0.00756 ± 0.0052
12,UCCUGGAUCACGUUGCAUAGUAUUUACAAA,0.0591 ± 0.015
13,UCCUGGAACAGCUUGCAUAGUAAUUACUUA,0.023 ± 0.0082
14,UCCUGCUUCAGCUUGCAUAGUAUUUAGAAA,0.195 ± 0.037
15,UCCUGGUACUGCUUGCAUAGUAUUAAGUUA,0.15 ± 0.035
16,UCCUGGAUGUCCUAGCAUAGAAUUUAGUUA,0.00538 ± 0.004
17,UCCUGGAUGUCGAACGUAUGUAUUUAUUUA,< 0.0001

row,Sequence,pre-steady-state target cleavage rate
1,UCCUGGUUCAGCUUGCAUAGUAUUUACAAA,0.0698 ± 0.021
2,UCCUGGAUGUCGAAGCUUAGUAUUUAGUUA,0.00685 ± 0.0029
3,UCCUGGAUGUCGUUGCAUAGCAUUUAGUUA,0.0206 ± 0.007
4,UCCUGCUACAGCUUGCAUUCUAUUUAGUAA,0.0252 ± 0.0088
5,UCCUGGAUGUCCUAGCAUAGUAUUUACUUA,0.0287 ± 0.0091
6,UCCUGGAUGUCGAAGCAUAGUAAUUAGUUA,0.00988 ± 0.0037
7,UCCUGGAUGUGCUUGCAUAGAAUUUAGUAA,0.00482 ± 0.0043
8,UCCUGGAACAGCUUGCAUAGUAUAAUCAAA,0.0568 ± 0.016
9,UCCUGGUACAGCUUGCAUAGUUUAUAGUUA,0.0525 ± 0.018
10,UCCUCCUACACCUUGCAUAGUAUUUUCAAA,0.0721 ± 0.021
11,UCCUGGUACAGCAAGCAUAGUAUUUACAAA,0.0528 ± 0.019
12,UCCUGGAUGUCGAUUCAUAGUAUUUAGUUA,0.0157 ± 0.0044
13,UCCUGGAUGAGCAAGCAUAGUAUUUAGAAA,0.0674 ± 0.015
14,UCCUGGAACAGCUUGCUUAGAAUUUAGUUA,0.0285 ± 0.0057
15,UCCUGGUACAGCUUGCUUAGUAUUUACUUA,0.191 ± 0.038
16,UCCUCCUACAGGUUGCAUAGUAUUUACUUA,0.0691 ± 0.015
17,UCCUCCUACAGGAAGCAUAGUAUUUUCAAA,0.0352 ± 0.012
